# Screening results: PubChem BioAssay, Buhrlage Lab, Dana-Farber Cancer Institute and Novartis Institutes for BioMedical Research (Cambridge, Mass)
# USP17 block: human USP17-like deubiquitinase inhibition; actives 6.5% (n = 47,000); inhibition, % at 50 µM; A8MUK1; purified USP17, Ub-rhodamine cleavage fluorescence, 3 h
# USP30 block: inhibitors of human USP30 deubiquitinase; Q70CQ3; purified USP30, Ub-rhodamine cleavage fluorescence; inhibition, % at 25 µM; actives 5.3% (n = 47,000)
# USP8 block: blocks human USP8 ubiquitin-rhodamine cleavage | actives 4.2% (n = 47,000) | P40818 | purified USP8, Ub-rhodamine cleavage fluorescence, 30 min | AID 1645853 | inhibition, % at 20 µM
# USP10 block: inhibitors of human USP10 deubiquitinase. actives 1.1% (n = 47,000). purified USP10, Ub-rhodamine fluorescence, 60 min. Q14694. inhibition, % at 20 µM
# USP28 block: blocks human USP28 ubiquitin-rhodamine cleavage; AID 1645857; inhibition, % at 25 µM; actives 3% (n = 47,000); purified USP28, Ub-rhodamine cleavage fluorescence, 30 min; Q96RU2
# Target sequence (Q96RU2 whole entry, looked up): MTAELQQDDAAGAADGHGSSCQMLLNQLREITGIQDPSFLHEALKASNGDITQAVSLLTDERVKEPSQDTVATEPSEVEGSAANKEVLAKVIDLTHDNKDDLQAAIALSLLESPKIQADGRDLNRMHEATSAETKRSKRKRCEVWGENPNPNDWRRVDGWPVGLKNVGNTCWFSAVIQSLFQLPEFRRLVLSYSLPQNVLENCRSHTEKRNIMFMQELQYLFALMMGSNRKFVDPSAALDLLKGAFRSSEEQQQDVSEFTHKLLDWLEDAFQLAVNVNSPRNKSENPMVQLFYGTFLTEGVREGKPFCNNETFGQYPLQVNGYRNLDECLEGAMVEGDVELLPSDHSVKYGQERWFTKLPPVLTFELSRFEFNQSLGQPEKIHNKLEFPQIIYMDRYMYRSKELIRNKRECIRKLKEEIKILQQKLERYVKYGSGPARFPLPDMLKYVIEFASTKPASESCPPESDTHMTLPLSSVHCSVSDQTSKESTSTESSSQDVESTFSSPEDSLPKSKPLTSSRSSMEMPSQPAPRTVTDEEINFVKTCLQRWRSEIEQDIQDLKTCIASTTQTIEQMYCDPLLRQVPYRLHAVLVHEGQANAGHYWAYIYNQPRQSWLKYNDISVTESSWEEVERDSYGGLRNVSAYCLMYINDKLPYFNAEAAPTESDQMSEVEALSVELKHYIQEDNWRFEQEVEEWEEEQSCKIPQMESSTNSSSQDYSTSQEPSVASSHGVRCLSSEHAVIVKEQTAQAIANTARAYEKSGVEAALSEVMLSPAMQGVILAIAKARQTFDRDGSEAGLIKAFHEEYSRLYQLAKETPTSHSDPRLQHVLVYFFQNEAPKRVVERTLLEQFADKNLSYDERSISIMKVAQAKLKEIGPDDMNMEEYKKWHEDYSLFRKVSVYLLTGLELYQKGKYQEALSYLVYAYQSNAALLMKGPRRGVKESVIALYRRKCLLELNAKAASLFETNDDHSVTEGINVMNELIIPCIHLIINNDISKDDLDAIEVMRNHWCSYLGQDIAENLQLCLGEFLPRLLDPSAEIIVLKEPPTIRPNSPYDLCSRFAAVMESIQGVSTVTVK
# Hits are given with their value; n = inactive; x = not tested or not shown. A selection: hits, their analogues and other compounds. The true share with any hit is near 14%. No stated cut-off is given here; in the data, active means inhibition above about 30%; inactive means the rest.
SMILES,USP17 block,USP30 block,USP8 block,USP10 block,USP28 block
O=C(Nc1ccccc1-c1ccccc1)c1ccccc1Oc1ccccc1,n,n,n,n,n
Cc1cc(-c2ccc(C)c(S(=O)(=O)N3CC(=O)Nc4ccccc43)c2)on1,47,n,n,n,n
COc1ccc(S(=O)(=O)Nc2ccc(C)n(CC(=O)N3CCCC3)c2=O)cc1,n,n,n,n,n
NS(=O)(=O)c1ccc(CCNC(=O)C(=O)c2c[nH]c3ccccc23)cc1,n,n,n,n,36
CCc1csc(-c2cn(CC(=O)Nc3cc(C)ccc3C)cn2)n1,48.9,n,38.7,n,n
CC1=C(C(=O)NCc2ccccc2)C(c2cccc(F)c2)n2ncnc2N1 (centres undefined),n,33,n,n,n
COc1ccc(N2CCN(CCCNC(=O)c3ccc4c(=O)n(CCc5ccccc5)c(=O)[nH]c4c3)CC2)cc1,n,n,n,n,n
Nc1c(C(=O)NCC2CCCO2)nnn1-c1ccccc1F (centres undefined),n,n,n,n,n
CC1CCCN(S(=O)(=O)c2ccc(-n3cnc(C(=O)N4CCCC4)c3)nc2)C1 (centres undefined),n,46.2,n,n,n
O=C(COc1ccc(C(=O)Nc2ccc(F)cc2)cc1)Nc1ccc(Cl)cc1,x,n,n,n,n
CC1CC(=O)c2cnc(N3CCN(c4ccccn4)CC3)nc2C1 (centres undefined),n,n,n,n,n
Cc1cccc(NC(=O)CSc2ccc(-n3cnc(-c4ccccc4)c3)nn2)c1,n,61,n,n,n
COc1ccc(S(=O)(=O)N2CCCCC2)cc1NC(=O)c1ccc(N2CCCC2=O)cc1,50,n,n,n,n
O=C(COc1ccc2c3c(c(=O)oc2c1)CCC3)Nc1ccccc1N1CCOCC1,n,n,n,n,n
O=C(CSc1ncn(-c2ccccc2)n1)Nc1ccc(Cc2ccncc2)cc1,41.1,39.4,n,n,45.9
CCOC(=O)c1ccc(N2CCN(C(C)=O)CC2)c(NC(=O)/C=C/c2cc(Cl)cc(Cl)c2OC)c1,n,n,n,n,n
CN1C(=O)COc2cc(-c3noc(C(=O)NCCc4ccccc4)n3)ccc21,n,n,n,n,n
C=Cc1ccc(Cn2cc(S(=O)(=O)N3CCOCC3)ccc2=O)cc1,57,n,n,n,n
CC(C)C(NS(=O)(=O)c1ccc2c(c1)OCCO2)C(=O)Nc1cccc(F)c1 (centres undefined),44,39,n,n,n
COc1ccc(-c2cc3ncnc(NC(C)c4ccco4)c3s2)cc1 (centres undefined),58,n,n,n,n
CCN(CC)C(=O)c1csc(-c2ccc(N3CCCC3)nc2)n1,n,n,n,n,n
CC(NC(=O)c1ccccc1F)c1nnc(SCC(=O)Nc2ccccc2F)n1C (centres undefined),n,n,n,n,n
CC(=O)c1ccc(NC(=O)CSc2nnc(COc3ccc(C)cc3)n2Cc2ccccc2)cc1,n,n,n,n,n
O=C1Cc2ccccc2C(=O)N1Cc1cccc(Cl)c1,n,n,88,n,n
CCN(Cc1ccccc1)S(=O)(=O)c1ccc(C(=O)Nc2sccc2C(N)=O)cc1,43,x,n,n,x
SMILES,USP17 block,USP30 block,USP8 block,USP10 block,USP28 block
Cc1ccc([N+](=O)[O-])cc1NC(=O)CCN1C(=O)c2ccccc2S1(=O)=O,31,49,n,n,n
CS(=O)(=O)c1ccc2nc(N(Cc3cccnc3)C(=O)c3ccc4ccccc4c3)sc2c1,53,52,63,n,n
CCNC(=O)c1cc2nc(N(C)C)n(-c3ccccc3)c2s1,37.9,n,75.0,n,n
COc1ccc(-c2cc3nccc(C4CCNCC4)n3n2)cc1,n,n,n,n,n
Cc1oc2nc[nH]c(=O)c2c1C(=O)OC(C)C(=O)NC1CCCCC1 (centres undefined),n,x,n,n,x
Cn1ccc(-c2cc(C(=O)NCc3ccncc3)c3ccccn23)n1,n,n,n,n,n
COc1ccc(-c2cc3nc(C)cc(Nc4cccc(C)c4)n3n2)cc1OC,n,n,n,n,n
CN(Cc1ccccc1)C(=O)c1ccc(CNS(=O)(=O)c2ccc(F)cc2)cc1,n,n,n,n,n
CC(=O)c1ccc(NS(=O)(=O)c2c(C)nn(-c3ccccc3)c2C)cc1,n,n,n,n,n
Cc1ccc(S(=O)(=O)c2cnc3ccc(C)cc3c2Nc2ccc(C)c(C)c2)cc1,n,n,n,n,n
O=C(c1cccc2c1OCCO2)N1CCOCC1c1ccn[nH]1 (centres undefined),n,32.5,n,n,n
O=C(c1ccccc1)N1CCN(C(=O)c2cc3ccccc3[nH]2)CC1,n,n,n,n,n
COc1cc(OC)cc(C(=O)N2CCC(C(=O)Nc3cccc4ccccc34)CC2)c1,n,n,n,n,n
O=C(Nc1ccc(N2CCOCC2)cc1)C(Cc1ccccc1)NS(=O)(=O)c1ccc2c(c1)OCCO2 (centres undefined),n,n,n,n,37
Cc1nn(-c2ccc(Cl)cc2)c2[nH]c(=O)c(CNCc3ccc4c(c3)OCO4)cc12,n,n,81,n,n
CSc1ncn(-c2nc(N(C)C)nc(N3CCCCCC3)n2)n1,n,n,n,n,n
COc1ccc2c(C)c(CC(=O)NCC(=O)O)c(=O)oc2c1OC,n,n,n,n,n
O=C(NC1CCN(Cc2ccccc2)CC1)c1cc(S(=O)(=O)Nc2cccc(C(F)(F)F)c2)ccc1Cl,n,n,n,n,n
Cn1c(=O)c2c(C(=O)Nc3ccc(Cl)cc3)cc(=O)n(C)c2n(C)c1=O,n,n,n,n,n
O=C(CCc1ccc2[nH]ccc2c1)NCc1ccc(F)cc1,n,n,n,n,n
Cc1ccc(C)c(C2CC(=O)Nc3c2c(C)nn3-c2nc3ccccc3s2)c1 (centres undefined),n,n,n,n,n
Cn1cccc1CN1CCC2(CC1)CCN(c1cncnc1)C2=O,n,n,n,n,n
O=C(Oc1cc(O)cc2c1C[C@@H](OC(=O)c1cc(O)c(O)c(O)c1)[C@@H](c1cc(O)c(O)c(O)c1)O2)c1cc(O)c(O)c(O)c1,77,n,n,n,78
COc1ccc(CNC(=O)CCc2ccc3nc(NC(=O)C(C)C)sc3c2)cc1,n,33,n,n,n
CC(=O)N1Cc2cc(C)ccc2OC2(CCN(CC(=O)Nc3c(C)cccc3C)CC2)C1,n,n,n,n,n
COc1cc2c(cc1OC)CN(c1ncnc3scc(-c4ccccc4)c13)CC2,n,n,36.9,n,n
CC1=C(c2ccc(C(C)C)cc2)S(=O)(=O)N=C1N1CCN(C)CC1,n,n,n,n,n
CCOc1ccc(NC(=O)CNc2nc(Nc3ccc(OC)cc3)nc(Nc3ccc(OC)cc3)n2)cc1,58,69,n,n,n
